Targets with a hit are over-represented here; the source holds about 7,900 in all. About 0.6% of all pairs of compound and target were hits. Values without a mark were called inactive.

UniProt Q96EU6, sequence (Q96EU6 whole entry, looked up): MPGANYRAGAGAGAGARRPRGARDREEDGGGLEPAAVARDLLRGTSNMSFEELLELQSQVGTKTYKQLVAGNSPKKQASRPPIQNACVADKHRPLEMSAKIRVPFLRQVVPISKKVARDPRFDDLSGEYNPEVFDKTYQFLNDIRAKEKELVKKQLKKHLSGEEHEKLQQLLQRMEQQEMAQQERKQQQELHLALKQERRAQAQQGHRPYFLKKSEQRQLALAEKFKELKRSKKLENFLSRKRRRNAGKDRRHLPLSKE
UniProt Q7Z6E9, sequence (Q7Z6E9 whole entry, looked up): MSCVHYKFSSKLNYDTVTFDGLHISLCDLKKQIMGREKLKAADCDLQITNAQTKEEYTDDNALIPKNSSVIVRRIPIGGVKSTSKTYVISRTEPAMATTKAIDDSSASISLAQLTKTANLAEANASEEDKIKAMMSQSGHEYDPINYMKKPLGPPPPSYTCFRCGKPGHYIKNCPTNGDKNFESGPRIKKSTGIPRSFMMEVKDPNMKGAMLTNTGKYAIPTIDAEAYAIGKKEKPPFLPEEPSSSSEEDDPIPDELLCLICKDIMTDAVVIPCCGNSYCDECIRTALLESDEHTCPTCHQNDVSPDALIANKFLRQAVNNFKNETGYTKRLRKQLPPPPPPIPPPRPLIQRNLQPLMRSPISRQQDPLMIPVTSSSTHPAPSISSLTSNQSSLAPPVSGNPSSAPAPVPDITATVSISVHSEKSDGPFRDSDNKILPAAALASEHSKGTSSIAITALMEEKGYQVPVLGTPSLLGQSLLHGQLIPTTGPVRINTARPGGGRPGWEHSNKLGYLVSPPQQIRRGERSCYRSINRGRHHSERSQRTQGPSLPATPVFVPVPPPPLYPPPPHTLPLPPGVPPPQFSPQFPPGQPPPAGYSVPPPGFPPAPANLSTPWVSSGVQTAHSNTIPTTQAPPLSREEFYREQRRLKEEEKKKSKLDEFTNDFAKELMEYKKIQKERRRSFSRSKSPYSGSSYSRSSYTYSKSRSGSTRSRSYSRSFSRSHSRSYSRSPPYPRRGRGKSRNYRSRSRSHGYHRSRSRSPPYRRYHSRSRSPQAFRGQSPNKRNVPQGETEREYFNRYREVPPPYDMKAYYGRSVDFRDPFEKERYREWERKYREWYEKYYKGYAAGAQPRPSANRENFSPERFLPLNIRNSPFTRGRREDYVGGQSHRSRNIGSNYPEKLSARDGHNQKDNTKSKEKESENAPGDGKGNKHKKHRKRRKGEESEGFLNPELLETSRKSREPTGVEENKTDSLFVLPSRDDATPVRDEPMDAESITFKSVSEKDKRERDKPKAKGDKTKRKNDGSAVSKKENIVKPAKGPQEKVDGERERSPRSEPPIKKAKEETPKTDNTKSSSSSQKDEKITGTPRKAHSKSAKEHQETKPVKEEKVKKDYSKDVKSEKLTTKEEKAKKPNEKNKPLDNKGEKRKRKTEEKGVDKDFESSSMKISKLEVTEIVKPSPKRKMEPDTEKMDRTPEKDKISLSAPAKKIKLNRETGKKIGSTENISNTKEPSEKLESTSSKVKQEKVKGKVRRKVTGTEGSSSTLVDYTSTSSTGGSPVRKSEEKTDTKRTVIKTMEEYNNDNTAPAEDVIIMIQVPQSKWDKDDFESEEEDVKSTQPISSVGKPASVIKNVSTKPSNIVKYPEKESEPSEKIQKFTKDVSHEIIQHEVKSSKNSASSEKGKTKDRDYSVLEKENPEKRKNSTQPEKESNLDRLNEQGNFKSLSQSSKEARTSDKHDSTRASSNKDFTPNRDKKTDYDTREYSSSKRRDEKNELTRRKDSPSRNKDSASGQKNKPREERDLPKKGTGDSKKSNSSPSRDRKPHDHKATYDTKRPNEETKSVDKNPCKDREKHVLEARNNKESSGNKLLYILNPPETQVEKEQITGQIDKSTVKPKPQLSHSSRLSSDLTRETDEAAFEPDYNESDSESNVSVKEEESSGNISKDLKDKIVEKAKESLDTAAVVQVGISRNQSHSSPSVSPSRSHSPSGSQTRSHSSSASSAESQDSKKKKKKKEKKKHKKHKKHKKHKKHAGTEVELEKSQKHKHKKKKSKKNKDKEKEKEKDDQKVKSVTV
UniProt P51812, sequence (P51812 whole entry, looked up): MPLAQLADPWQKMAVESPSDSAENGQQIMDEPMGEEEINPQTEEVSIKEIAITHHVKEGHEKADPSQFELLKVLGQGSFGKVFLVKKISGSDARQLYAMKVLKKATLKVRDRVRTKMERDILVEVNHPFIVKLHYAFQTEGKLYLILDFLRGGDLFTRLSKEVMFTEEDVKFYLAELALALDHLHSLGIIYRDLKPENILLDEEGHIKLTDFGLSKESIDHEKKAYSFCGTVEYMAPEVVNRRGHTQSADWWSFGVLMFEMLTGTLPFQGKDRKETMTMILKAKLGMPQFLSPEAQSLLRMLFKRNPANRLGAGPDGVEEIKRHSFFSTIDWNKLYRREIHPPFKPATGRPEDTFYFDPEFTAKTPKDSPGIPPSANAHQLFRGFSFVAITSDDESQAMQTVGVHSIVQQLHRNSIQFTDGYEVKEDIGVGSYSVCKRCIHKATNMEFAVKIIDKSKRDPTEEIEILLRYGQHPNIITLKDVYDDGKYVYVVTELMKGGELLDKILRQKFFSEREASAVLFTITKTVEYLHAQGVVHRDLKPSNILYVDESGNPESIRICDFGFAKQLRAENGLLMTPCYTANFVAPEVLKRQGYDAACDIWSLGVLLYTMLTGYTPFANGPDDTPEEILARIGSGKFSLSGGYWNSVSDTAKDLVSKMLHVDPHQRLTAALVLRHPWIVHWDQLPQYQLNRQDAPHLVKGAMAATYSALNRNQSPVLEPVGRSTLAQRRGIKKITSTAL
UniProt Q9BQY4, sequence (Q9BQY4 whole entry, looked up): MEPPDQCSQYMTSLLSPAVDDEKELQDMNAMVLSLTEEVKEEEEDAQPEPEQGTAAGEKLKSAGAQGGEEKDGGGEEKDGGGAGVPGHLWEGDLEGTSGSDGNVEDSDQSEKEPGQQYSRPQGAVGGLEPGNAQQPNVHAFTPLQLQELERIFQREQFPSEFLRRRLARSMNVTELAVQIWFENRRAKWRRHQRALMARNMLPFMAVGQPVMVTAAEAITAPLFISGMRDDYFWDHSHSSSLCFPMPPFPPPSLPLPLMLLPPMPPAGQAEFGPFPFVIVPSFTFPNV
UniProt Q8IZV5, sequence (Q8IZV5 whole entry, looked up): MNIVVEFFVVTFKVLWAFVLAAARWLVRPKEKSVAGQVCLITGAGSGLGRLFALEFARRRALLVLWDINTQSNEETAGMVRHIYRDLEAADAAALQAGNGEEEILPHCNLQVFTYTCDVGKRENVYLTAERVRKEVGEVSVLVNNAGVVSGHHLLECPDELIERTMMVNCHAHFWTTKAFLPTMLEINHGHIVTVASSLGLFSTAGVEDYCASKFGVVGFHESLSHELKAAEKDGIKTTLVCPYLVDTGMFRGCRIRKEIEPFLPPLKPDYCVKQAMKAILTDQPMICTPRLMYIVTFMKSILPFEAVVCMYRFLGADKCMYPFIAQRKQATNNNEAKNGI
UniProt Q9H4A4, sequence (Q9H4A4 whole entry, looked up): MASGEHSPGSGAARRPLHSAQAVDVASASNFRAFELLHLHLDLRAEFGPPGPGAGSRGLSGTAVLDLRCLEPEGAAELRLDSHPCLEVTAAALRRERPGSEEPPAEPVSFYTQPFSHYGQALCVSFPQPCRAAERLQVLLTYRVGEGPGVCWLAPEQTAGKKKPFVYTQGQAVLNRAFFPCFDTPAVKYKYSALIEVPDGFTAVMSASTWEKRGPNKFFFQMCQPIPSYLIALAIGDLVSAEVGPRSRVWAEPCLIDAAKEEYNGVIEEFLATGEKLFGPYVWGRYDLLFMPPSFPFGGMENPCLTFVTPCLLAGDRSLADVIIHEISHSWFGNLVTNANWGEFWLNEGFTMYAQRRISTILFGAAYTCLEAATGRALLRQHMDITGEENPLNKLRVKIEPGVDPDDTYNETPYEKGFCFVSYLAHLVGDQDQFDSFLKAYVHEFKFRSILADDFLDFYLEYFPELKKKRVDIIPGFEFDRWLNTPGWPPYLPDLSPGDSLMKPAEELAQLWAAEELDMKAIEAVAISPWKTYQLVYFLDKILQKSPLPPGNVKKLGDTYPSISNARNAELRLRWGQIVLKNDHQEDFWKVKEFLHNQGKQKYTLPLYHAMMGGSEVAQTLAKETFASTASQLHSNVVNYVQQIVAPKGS
UniProt Q5RL73, sequence (Q5RL73 whole entry, looked up): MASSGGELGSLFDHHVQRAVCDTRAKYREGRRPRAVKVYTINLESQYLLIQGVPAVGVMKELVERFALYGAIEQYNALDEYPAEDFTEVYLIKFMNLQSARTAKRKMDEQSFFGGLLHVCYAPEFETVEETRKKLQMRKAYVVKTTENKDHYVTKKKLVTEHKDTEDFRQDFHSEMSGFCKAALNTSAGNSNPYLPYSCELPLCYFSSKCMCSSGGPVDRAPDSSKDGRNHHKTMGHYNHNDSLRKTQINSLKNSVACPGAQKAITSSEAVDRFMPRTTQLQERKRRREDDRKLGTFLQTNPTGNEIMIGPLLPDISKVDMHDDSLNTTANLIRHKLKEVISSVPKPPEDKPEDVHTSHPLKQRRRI
UniProt P61586, sequence (P61586 whole entry, looked up): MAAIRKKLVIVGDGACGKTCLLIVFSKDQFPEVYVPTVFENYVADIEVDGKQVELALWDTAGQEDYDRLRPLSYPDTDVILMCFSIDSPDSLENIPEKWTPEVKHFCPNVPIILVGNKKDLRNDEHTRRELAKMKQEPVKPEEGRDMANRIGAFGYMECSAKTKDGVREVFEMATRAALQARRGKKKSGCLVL
UniProt O15127, sequence (O15127 whole entry, looked up): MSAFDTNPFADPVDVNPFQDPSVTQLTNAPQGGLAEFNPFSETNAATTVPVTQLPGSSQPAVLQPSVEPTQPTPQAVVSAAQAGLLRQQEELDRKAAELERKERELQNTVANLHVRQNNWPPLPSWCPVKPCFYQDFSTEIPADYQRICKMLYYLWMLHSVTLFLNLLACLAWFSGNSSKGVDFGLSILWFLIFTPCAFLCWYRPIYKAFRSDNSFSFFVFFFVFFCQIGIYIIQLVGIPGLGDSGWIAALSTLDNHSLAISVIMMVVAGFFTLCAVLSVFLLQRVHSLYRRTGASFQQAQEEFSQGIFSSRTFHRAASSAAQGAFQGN

Compound in this assay: CC[C@@H]1C(=O)N(C)c2cnc(Nc3ccc(C(=O)N[C@H]4CC[C@H](N5CCN(CC6CC6)CC5)CC4)cc3OC)nc2N1C(C)C [volasertib]
Put plainly: log2 fold change, soluble protein after heating vs DMSO (PISA); higher = thermal stabilisation; K562 cells, 10 uM, 30 min; active = over 0.2 and 3.5 SD of the protein, either way, in both replicates (recomputed). In short, it runs like this:
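K562 cells at 2×10^6 cells/mL were given 10 μM compound for 30 min. Aliquots then went through 3 min of heating across 48°C-58°C, were pooled, and were extracted in PBS with 0.5% NP-40 at 4°C, and the supernatant after 21,000xg for 90 min was quantified by TMTpro 16plex LC-MS/MS with channel sums equalised. Thermal stability relative to control samples, from duplicates, is given as log2 fold change.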
Take RARS2 (UniProt Q5T160): the log2 fold change is -0.238 (active).
Then RRP36 (UniProt Q96EU6), with 0.376.
As for RCOR1 (UniProt Q9UKL0), the figure is 0.001; as for RBM48 isoform 2 (UniProt Q5RL73), -0.003.
Turning to RPS18 (UniProt P62269), the log2 fold change was 0.3.
For RPA3 (UniProt P35244), the log2 fold change was -0.056.
Consider RPS6KA3 (UniProt P51812), for which the log2 fold change is -0.174.
Then RHOXF2 (UniProt Q9BQY4), with 0.061.
For SCAMP2 (UniProt O15127), the log2 fold change is 0.052.
As for SAMD4B (UniProt Q5PRF9), the figure is 0.078; as for RAD50, A0A494C0Y7, -0.109.
As for RNF167 (UniProt Q9H6Y7), the figure is 0.003; as for SLC19A1 (UniProt P41440), 0.078; as for SH2D1B (UniProt O14796), -0.029.
Consider RHOA (UniProt P61586), for which the log2 fold change was 0.134.
Then RNPEP (UniProt Q9H4A4), with -0.303 (active); and RAB3IL1 (UniProt E9PK89), with -0.137; and RDH10 (UniProt Q8IZV5), with 0.037.
Then RAF1 isoform 2 (UniProt P04049), with -0.361; and RBBP6 (UniProt Q7Z6E9), with -0.068.
For the target ROCK1 (UniProt Q13464), the log2 fold change is -0.083.
As for RUFY1 (UniProt Q96T51), the figure is -0.355 (active); as for SCAMP2 (UniProt H3BUB6), -0.006.
